PubChem BioAssay (NCI)
About 83,000 compounds went through this panel and 20% of them were active in at least one assay; those are over-represented in the sample as a whole.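 Compound tested at a single concentration for 48 hours in 96-well plates; a percent growth value below 10 was scored as active.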 Values without a mark were called inactive. Active and inactive are the calls of the source.

How the values were obtained:
Assay in all cases: NCI-60 one-dose screen, 48 h (100 = growth as untreated, 0 = no growth, -100 = all killed)
Details in all cases: 10 µM unless noted
[1] = system: EKVX NSCLC
[2] = system: SN12C renal
[3] = system: TK-10 renal
[4] = system: ACHN renal
[5] = system: CAKI-1 renal
[6] = system: A498 renal
[7] = system: CCRF-CEM leukemia
[8] = system: MOLT-4 leukemia
[9] = system: SR leukemia
[10] = system: RPMI-8226 leukemia
[11] = system: OVCAR-5 ovarian
[12] = system: OVCAR-4 ovarian
[13] = system: SK-OV-3 ovarian
[14] = system: IGROV1 ovarian
[15] = system: OVCAR-3 ovarian
[16] = system: HS 578T breast
[17] = system: NCI/ADR-RES ovarian
[18] = system: UO-31 renal
[19] = system: OVCAR-8 ovarian

Row | Compound | growth [1] | growth [2] | growth [3] | growth [4] | growth [5] | growth [6] | growth [7] | growth [8] | growth [9] | growth [10] | growth [11] | growth [12] | growth [13] | growth [14] | growth [15] | growth [16] | growth [17] | growth [18] | growth [19]
1 | C=C1C(=O)O[C@H]2[C@H]1CC/C(COC(=O)CCSSCCC(=O)OC/C1=C/CC[C@@]3(C)O[C@H]3[C@H]3OC(=O)C(=C)[C@@H]3CC1)=C\CC[C@@]1(C)O[C@@H]21 | 12.6% | -45.8% (active) | -33.8% (active) | -85.2% (active) | 20.3% | 72.9% | -23.6% (active) | -26.8% (active) | -14.1% (active) | -23.5% (active) | 17.7% | 29.9% | 89.9% | -49.6% (active) | -35.8% (active) | 7.57% (active) | 50.5% |  | 
2 | CCS(=O)(=O)c1ncnc2nc[nH]c12 | 99.3% | 94.5% | 98.2% | 106% | 99.6% | 92.8% | 93.3% | 103% | 97.8% | 95.9% | 98.1% | 106% | 95.2% | 109% | 111% | 97.6% | 104% |  | 
3 | c1ccc2cc(C[n+]3ccn(CCCCCCCCCCCCn4cc[n+](Cc5ccc6ccccc6c5)c4)c3)ccc2c1 | -62.6% (active) | -76.4% (active) | -48.2% (active) | 10.5% | 41.9% | -32.6% (active) | -68.3% (active) | -69.7% (active) | -50% (active) | -70.7% (active) | -25.3% (active) | -60.1% (active) | -47.9% (active) | -73.8% (active) | -88.7% (active) | -59.2% (active) | 61.7% | 24.2% | 
4 | Nc1nc2ccccc2c2c(=O)c3cc(F)ccc3sc12 | 91.5% | 101% | 110% | 101% | 107% | 89.7% | 105% | 101% | 101% |  | 102% | 101% | 108% | 103% | 113% | 101% | 97.5% | 91.3% | 106%
5 | O=C(O)c1cn(C2CC2)c2cc(N3CCN(C(=O)Nc4nc(-c5ccccc5)cs4)CC3)c(F)cc2c1=O | 37.5% | 4.91% (active) | 26.3% | 25.2% | 63.6% | -0.916% (active) | 23% | 22.9% | 4.63% (active) |  | 50.3% | 62.4% | 14.7% |  | 7.8% (active) | 40.6% |  | 5.5% (active) | 13.8%
6 | COc1cc(C(=O)c2cc(C)c3[nH]c4ccc(C)cc4c3c2C)cc(OC)c1OC | 44.1% | 22.5% | 87.5% | 26.4% | 24.2% | -8.86% (active) | 14.2% | 16.8% |  | 12.9% | 41.7% | 53% | 36.9% | 13.5% | -16.4% (active) | 43.1% | -2.71% (active) | 24.9% | 28.7%
7 | C=C1C(=O)O[C@H]2[C@H]1CC/C(COC(=O)CSCC(=O)OC/C1=C/CC[C@@]3(C)O[C@H]3[C@H]3OC(=O)C(=C)[C@@H]3CC1)=C\CC[C@@]1(C)O[C@@H]21 |  | 22.1% | 9.84% (active) | 2.35% (active) | 76.4% | 81.1% | -7.55% (active) | -3.7% (active) | 0.996% (active) | -2.24% (active) | 87.3% | 46.6% | 97.5% | 7.28% (active) | 3.24% (active) | 59.7% | 86.2% | 3.4% (active) | 
8 | NCCNc1nc2ccccc2c2c(=O)c3cc(F)ccc3sc12 | 78.2% | 71.1% | 101% | 54.5% | 45.1% | 49.4% | 45.7% | 46.6% | -20.5% (active) |  | 91.4% | 60.3% | 83.3% | 70.9% | 66.8% | 74.8% | 78.8% | 47.3% | 79.2%
9 | CCN1C(=O)N(CC)C2Nn3c(s/c(=C4\C(=O)N(CCC(C)C)c5ccccc54)c3=O)=NC21 (centres undefined) | 67.1% | 89.3% | 38.3% | 67.6% | 51.3% | 72.9% | 57.1% | 85.5% |  | 73.7% | 102% | 63.5% | 98.7% | 63.8% |  | 81.4% | 57.8% | 54.3% | 86%
10 | CC1=C([Se]CC(OC(=O)[C@@H](CSSC(C)(C)C)NC(=O)OC(C)(C)C)C(=O)NC(C)(C)C)C(=O)c2ccccc2C1=O (some centres undefined) | -74.2% (active) | -73.3% (active) | -96% (active) | -83% (active) | -52.1% (active) | -28.9% (active) | -21.6% (active) | 15.8% | 22% |  | -75.8% (active) | -92.9% (active) | -100% (active) | 8.36% (active) | -99.2% (active) | -11.2% (active) | -78.9% (active) | 15.4% | -73.7% (active)
11 | O=C(Nc1ccc(F)cc1F)c1cc(F)ccc1O | 64.2% | -3.45% (active) | 22.9% | 7.4% (active) | 3.45% (active) | -37.5% (active) | 30.4% | 5.84% (active) | 4.78% (active) |  | 23.3% | 21% | 4.34% (active) | 21.4% |  | 12% |  | -16.1% (active) | 14.9%
12 | Cc1nc(/N=C(\N)NC(=O)Nc2cccc(Cl)c2)sc1C | 68.3% | 86.4% | 111% | 78.4% | 48.6% | 42.4% | 68.4% | 58.4% |  | 77% | 96.3% | 99.3% | 87.7% |  | 81.5% | 68.8% | 42.3% | 84% | 94.5%
13 | CNc1nc2c(s1)C(c1cccc(F)c1)CC(=O)N2 (centres undefined) | 103% | 95.2% | 105% | 88.4% | 87.6% | 69% | 104% | 103% |  | 106% | 97.1% | 107% | 100% | 107% | 99.1% | 94.3% | 103% | 84.6% | 
